# Laboratory results as given in PubChem BioAssay (NCATS).
# Records with an inconclusive call do not appear. A call without a number means that no potency is given here. Activity calls are given as the source filed them. Unless noted, calls come from the whole dose curve.
# Assays:
# [1] = qHTS for Inhibitors of the Functional Ribonucleoprotein Complex (vRNP) of Lassa (LASV) Arenavirus: LASV Primary Screen - GLuc reporter signal (AID 1347082; calls by dose curve; tested in HEK293 reporter line; note: nearly all actives have a fitted effect of over 60% in size; note: potency is the fitted concentration of half-maximal effect)
# [2] = qHTS for Inhibitors of the Functional Ribonucleoprotein Complex (vRNP) of Lassa (LASV) Arenavirus: Viability assay - alamar blue signal for LASV Primary Screen (AID 1347083; calls by dose curve; tested in HEK293 reporter line; note: nearly all actives have a fitted effect of over 80% in size; note: potency is the fitted concentration of half-maximal effect)
# [3] = qHTS for Inhibitors of the Functional Ribonucleoprotein Complex (vRNP) of Lymphocytic Choriomeningitis Arenaviruses (LCMV): Viability assay - alamar blue signal for LCMV Primary Screen (AID 1347085; calls by dose curve; tested in HEK293 reporter line; note: nearly all actives have a fitted effect of over 80% in size; note: potency is the fitted concentration of half-maximal effect)
# [4] = biological target: Nucleoprotein (Lymphocytic choriomeningitis virus (strain Armstrong)) (UniProt P09992); assay: qHTS for Inhibitors of the Functional Ribonucleoprotein Complex (vRNP) of Lymphocytic Choriomeningitis Arenaviruses (LCMV): LCMV Primary Screen - GLuc reporter signal (AID 1347086); note: nearly all actives have a fitted effect of over 70% in size; note: potency is the fitted concentration of half-maximal effect
# [5] = Primary qHTS for inhibitors of SARS-S pseudo-typed particle cell entry (AID 1479145); note: nearly all actives have a fitted effect of over 45% in size
# [6] = Primary qHTS for Huh7 cytotoxicity: counterscreen for inhibitors of MERS-S pseudotyped particle cell entry (AID 1479147); settings: outcome: dose series up to 57.1 µM unless noted
# [7] = Primary qHTS for inhibitors of MERS-S pseudo-typed particle cell entry (AID 1479149); note: nearly all actives have a fitted effect of over 60% in size; note: potency is the fitted concentration of half-maximal effect
# [8] = Primary qHTS for Vero E6 cytotoxicity: counterscreen for inhibitors of SARS-S pseudo-typed particle cell entry (AID 1479150); settings: outcome: dose series up to 57.1 µM unless noted
# [9] = Cytotoxicity counterscreen for inhibitors of SARS-CoV-2 cell entry (AID 1645845); note: nearly all actives have a fitted effect of over 50% in size
# Summary of the method: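 HEK293-ACE2 cells (Expi293F stably expressing human ACE2) seeded overnight, then compound for 1 h plus 48 h at 37C. Viability as ATP content by luminescence; normalized to wells with cells and media-only wells.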
# [10] = Primary qHTS to identify inhibitors of SARS-CoV-2 cell entry (AID 1645846); settings: activity change, negative = inhibition: at 57.1 µM (top of the series) unless noted; note: nearly all actives have a fitted effect of over 45% in size
# Summary of the method: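 Luminescence readout (Bright-Glo luciferase) 48 h after pseudoparticle addition. HEK293-ACE2 cells, 1500/well; compound pre-incubation 1 h; Normalized to spike PP and bald PP.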
# [11] = Confirmatory qHTS to identify inhibitors of SARS-CoV-2 cell entry (AID 1645844); note: potency is the fitted concentration of half-maximal effect; nearly all actives have a fitted effect of over 45% in size
# Summary of the method: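 HEK293-ACE2 cells were pretreated 1 h with compound, then infected with MLV-based pseudoparticles bearing C-terminally truncated Wuhan-Hu-1 spike for 48 h at 37C; luciferase luminescence normalized to spike PP and bald PP wells.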
# [12] = VSVG counterscreen qHTS to identify inhibitors of SARS-CoV-2 cell entry (AID 1645847); note: potency is the fitted concentration of half-maximal effect; nearly all actives have a fitted effect of over 65% in size
# Summary of the method: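 HEK293-ACE2 cells (Expi293F stably expressing human ACE2) were pretreated with compound for 1 h at 37 °C, then infected with MLV-based VSV-G pseudotyped particles for 48 h. Luciferase luminescence was normalized to VSV-G PP and bald PP wells.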
# [13] = biological target: Alpha-galactosidase (Coffea arabica) (UniProt Q42656); assay: Counterscreen for Glucocerebrosidase Inhibitors: qHTS Assay for Coffee Bean alpha-Galactosidase at pH 4.5 (AID 957; active = well fitted curve in the direction sought with a large enough effect; an effect the other way counts as inactive or inconclusive)
# Summary of the method: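 AC50 values derive from Hill-equation modeling of concentration-response data, normalized to no-enzyme and full-activity controls. The pH 4.5 citrate assay used 2 nM coffee bean enzyme and 80 uM fluorogenic substrate for 20 min.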
# [14] = biological target: Alpha-galactosidase (Coffea arabica) (UniProt Q42656); assay: Counterscreen for Glucocerebrosidase Inhibitors: qHTS Assay for Coffee Bean alpha-Galactosidase at pH 5.9 (AID 998; active = well fitted curve in the direction sought with a large enough effect; an effect the other way counts as inactive or inconclusive)
# Summary of the method: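 Green coffee bean enzyme (2 nM) with 4-methylumbelliferyl alpha-D-galactopyranoside (80 uM) in 50 mM citric acid, 0.005% Tween-20, pH 5.9, 20 min at room temperature; compounds 0.7 nM–77 uM. Stopped at pH 10, fluorescence Ex365/Em440; Hill-fit AC50.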
# [15] = Validation screen for inhibitors of Lassa infection (AID 463096)
# [16] = Inducers of the Endoplasmic Reticulum Stress Response (ERSR) in human glioma: Validation (AID 504836; active = well fitted curve in the direction sought with a large enough effect; an effect the other way counts as inactive or inconclusive)
# Summary of the method: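 Stably transfected U87-MG glioma cells carrying a GRP78-based luciferase sensor; 16 h compound incubation. Luminescence end-point read 10 min after Bright-Glo addition at room temperature.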
# Alpha-galactosidase (Coffea arabica), sequence (Q42656 whole entry, looked up): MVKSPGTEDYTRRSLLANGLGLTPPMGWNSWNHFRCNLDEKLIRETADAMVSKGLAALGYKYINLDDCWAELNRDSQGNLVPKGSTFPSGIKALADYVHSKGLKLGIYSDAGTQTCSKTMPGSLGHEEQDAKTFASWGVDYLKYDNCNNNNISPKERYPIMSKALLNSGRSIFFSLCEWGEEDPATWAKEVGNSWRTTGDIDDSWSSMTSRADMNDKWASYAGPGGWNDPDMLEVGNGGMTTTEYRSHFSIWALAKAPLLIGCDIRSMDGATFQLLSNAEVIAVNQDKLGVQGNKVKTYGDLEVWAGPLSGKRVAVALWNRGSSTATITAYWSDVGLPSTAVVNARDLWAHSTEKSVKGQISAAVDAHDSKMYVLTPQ
# Nucleoprotein (Lymphocytic choriomeningitis virus (strain Armstrong)), sequence (P09992 whole entry, looked up): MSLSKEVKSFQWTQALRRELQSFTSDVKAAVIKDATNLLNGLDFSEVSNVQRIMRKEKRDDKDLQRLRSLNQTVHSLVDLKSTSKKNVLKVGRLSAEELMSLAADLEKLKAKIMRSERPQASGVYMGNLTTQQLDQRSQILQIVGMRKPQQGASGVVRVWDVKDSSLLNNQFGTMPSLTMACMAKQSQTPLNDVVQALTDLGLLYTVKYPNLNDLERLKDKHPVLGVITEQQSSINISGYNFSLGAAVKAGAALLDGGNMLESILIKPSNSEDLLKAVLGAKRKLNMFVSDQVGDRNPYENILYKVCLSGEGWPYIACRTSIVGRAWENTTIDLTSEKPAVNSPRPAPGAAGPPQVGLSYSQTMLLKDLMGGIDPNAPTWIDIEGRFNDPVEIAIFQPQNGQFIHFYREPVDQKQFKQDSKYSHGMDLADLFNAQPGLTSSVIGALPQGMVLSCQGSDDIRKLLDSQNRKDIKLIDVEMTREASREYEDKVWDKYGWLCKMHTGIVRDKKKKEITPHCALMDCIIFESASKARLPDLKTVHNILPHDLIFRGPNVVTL
structure (smiles),measurement,setting,value
CC(CC=O)CCCC(C)(C)O (stereo not given),Potency,[1],inactive
same,Potency,[2],inactive
same,Potency,[3],inactive
same,Potency,[4],inactive
same,Potency,[5],inactive
same,outcome,[6],inactive
same,Potency,[7],inactive
same,outcome,[8],inactive
same,Potency,[9],inactive
same,"activity change, negative = inhibition",[10],-11.7%
CC(/C=C/C=C(\C)C(=O)O[C@@H]1O[C@H](CO[C@@H]2O[C@H](CO)[C@@H](O)[C@H](O)[C@H]2O)[C@@H](O)[C@H](O)[C@H]1O)=C\C=C\C=C(C)\C=C\C=C(/C)C(=O)O[C@@H]1O[C@H](CO[C@@H]2O[C@H](CO)[C@@H](O)[C@H](O)[C@H]2O)[C@@H](O)[C@H](O)[C@H]1O,Potency,[1],inactive
same,Potency,[2],inactive
same,Potency,[3],inactive
same,Potency,[4],inactive
same,Potency,[5],inactive
same,outcome,[6],inactive
same,Potency,[7],inactive
same,outcome,[8],inactive
same,"activity change, negative = inhibition",[10],-12.5%
Cc1ccc(NC(=O)C2(c3ccc4c(c3)OC(F)(F)O4)CC2)nc1-c1cccc(C(=O)O)c1,Potency,[1],38.5 nM (active)
same,Potency,[2],43.2 nM (active)
same,Potency,[3],68.5 nM (active)
same,Potency,[4],21.7 nM (active)
same,outcome,[6],inactive
same,Potency,[7],inactive
same,outcome,[8],inactive
same,Potency,[9],inactive
same,Potency,[10],inactive
same,"activity change, negative = inhibition",[10],-24.6%
COc1c(OCCCN2CCOCC2)ccc2c3n(c(=NC(=O)c4cnc(N)nc4)nc12)CCN3,Potency,[1],1500 nM (active)
same,Potency,[2],298 nM (active)
same,Potency,[3],1060 nM (active)
same,Potency,[4],2980 nM (active)
same,"activity change, negative = cytotoxicity",[6],3.49% [at 11.4 µM] (inactive)
same,Potency,[7],3550 nM (active)
same,"activity change, negative = cytotoxicity",[8],-14.8% [at 11.4 µM] (inactive)
same,Potency,[11],312 nM (active)
same,Potency,[12],2780 nM (active)
NC(N)=NCc1cccc(I)c1,outcome,[13],inactive
same,outcome,[14],inactive
same,Potency,[15],inactive
same,outcome,[16],inactive
same,Potency,[1],inactive
same,Potency,[2],inactive
same,Potency,[3],inactive
same,Potency,[4],inactive
same,outcome,[6],inactive
same,Potency,[7],inactive
same,outcome,[8],inactive
same,Potency,[9],inactive
NCCCC(=O)O,outcome,[14],inactive
same,outcome,[16],inactive
same,Potency,[1],inactive
same,Potency,[2],inactive
same,Potency,[3],inactive
same,Potency,[4],inactive
same,Potency,[5],inactive
CCc1cc2c(cc1N1CCC(N3CCOCC3)CC1)C(C)(C)c1[nH]c3cc(C#N)ccc3c1C2=O,Potency,[1],inactive
same,Potency,[2],inactive
same,Potency,[3],inactive
same,Potency,[4],inactive
same,outcome,[6],inactive
same,Potency,[7],inactive
same,outcome,[8],inactive
same,Potency,[9],inactive
same,Potency,[10],inactive
same,"activity change, negative = inhibition",[10],-34.9% [at 27.1 µM]
O=C1CCCC(=O)C1C(=O)c1ccc(C(F)(F)F)cc1[N+](=O)[O-],Potency,[1],inactive
same,Potency,[2],inactive
same,Potency,[3],inactive
same,Potency,[4],inactive
same,outcome,[6],inactive
same,Potency,[7],inactive
same,outcome,[8],inactive
same,Potency,[10],inactive
CC(=O)O[C@H]1Cc2ccccc2N(C(N)=O)c2ccccc21,outcome,[16],inactive
same,Potency,[1],inactive
same,Potency,[2],inactive
same,Potency,[3],inactive
same,Potency,[4],inactive
same,outcome,[6],inactive
same,Potency,[7],inactive
same,outcome,[8],inactive
same,Potency,[9],inactive
same,"activity change, negative = inhibition",[10],-29.9%
